Records with an inconclusive call do not appear. Activity calls are given as the source filed them. The calls were made as follows: active = hit-call score of the fitted dose curve at least 0.9, where 1 is the maximum; inconclusive = response in the unintended direction; inactive = score below 0.9.
Experiments:
[1] = ACEA_AR_antagonist_AUC_viability: ACEA Biosciences xCELLigence Real-Time Cell Analysis on Androgen Receptor Antagonism for Viability (AID 2283776);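 also: 22Rv1 human prostate cancer cells growing on impedance electrode plates; area under impedance growth curve at 80 h after dosing as viability; hits lower the growth signal relative to DMSO meaning cytotoxicity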
How it was run: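 Real-time electrical impedance tracks 22Rv1 proliferation after continuous compound exposure (top 100 uM final, 1:4 steps, 8 concentrations). The 80 h area-under-curve serves as the cytotoxicity readout relative to DMSO.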

[2] = ACEA_AR_agonist_AUC_viability: ACEA Biosciences xCELLigence Real-Time Cell Analysis on Androgen Receptor Agonism for Viability (AID 2283775)
How it was run: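 22Rv1 cells; impedance growth kinetics; 8-pt 1:4 dilutions from 100 uM top final, ≤0.5% DMSO; n = 2; 80 h read; AUC viability, loss-of-signal vs DMSO.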

**Q.** For `CCCCCCCO`, which outcome [1] is on record?
**A.** inactive

**Q.** For `Oc1ccccc1Cc1ccccc1O`, which AC50 [1] is on record?
**A.** 1.48 µM (active)

**Q.** For `O=C(O)c1ccc2c(c1)C(=O)OC2=O`, which outcome [1] is on record?
**A.** inactive

**Q.** With `CO[Si](C)(C)OC` as the molecule, how does the outcome [2] read?
**A.** inactive

**Q.** What about the outcome [1] of the same molecule?
**A.** inactive

**Q.** For `COc1cc(O)c(C(=O)c2ccccc2)cc1S(=O)(=O)O`, which outcome [1] is on record?
**A.** inactive

**Q.** With `O=C(O)CC(C(=O)O)S(=O)(=O)O` (stereo not drawn) as the molecule, how does the outcome [2] read?
**A.** inactive

**Q.** And the outcome [1]?
**A.** inactive

**Q.** Which outcome [2] does the source give for `CC1(C)[C@@H]2CC[C@@]1(C)C(=O)C2` here?
**A.** inactive

**Q.** What about the outcome [1] of the same molecule?
**A.** inactive

**Q.** Which outcome [2] does the source give for `CC(C)(C)C1CCC(=O)CC1` here?
**A.** inactive

**Q.** What about the outcome [1] of the same molecule?
**A.** inactive

**Q.** Which results are given for `NC(=O)Nc1ccccc1`?
**A.** outcome [2]: inactive; outcome [1]: inactive

**Q.** Which outcome [2] does the source give for `CCCCCCCCCCCCCC(=O)OC(C)C` here?
**A.** inactive

**Q.** What about the outcome [1] of the same molecule?
**A.** inactive

**Q.** For `CCCCCC(=O)OCC`, which outcome [1] is on record?
**A.** inactive

**Q.** With `CCC[Si](OC)(OC)OC` as the molecule, how does the outcome [2] read?
**A.** inactive

**Q.** What about the outcome [1] of the same molecule?
**A.** inactive

**Q.** Which outcome [1] does the source give for `Cc1ccc(C)c(OCCCC(C)(C)C(=O)O)c1` here?
**A.** inactive

**Q.** For `CCCCNS(=O)(=O)c1ccccc1`, which outcome [2] is on record?
**A.** inactive

**Q.** What about the outcome [1] of the same molecule?
**A.** inactive

**Q.** Which outcome [1] does the source give for `CCC1COC(=O)O1` (stereo not drawn) here?
**A.** inactive
